Out of some 220,000 compounds screened, about 300 (0.14%) were called active.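 The calls were made as follows: active = inhibition of at least 40%; inactive = inhibition below 40%.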 Many of the other results were omitted from the sample, so actives are more common in it than they were.

Coagulation factor XI (Homo sapiens), sequence (P03951 19-387 limits assumed): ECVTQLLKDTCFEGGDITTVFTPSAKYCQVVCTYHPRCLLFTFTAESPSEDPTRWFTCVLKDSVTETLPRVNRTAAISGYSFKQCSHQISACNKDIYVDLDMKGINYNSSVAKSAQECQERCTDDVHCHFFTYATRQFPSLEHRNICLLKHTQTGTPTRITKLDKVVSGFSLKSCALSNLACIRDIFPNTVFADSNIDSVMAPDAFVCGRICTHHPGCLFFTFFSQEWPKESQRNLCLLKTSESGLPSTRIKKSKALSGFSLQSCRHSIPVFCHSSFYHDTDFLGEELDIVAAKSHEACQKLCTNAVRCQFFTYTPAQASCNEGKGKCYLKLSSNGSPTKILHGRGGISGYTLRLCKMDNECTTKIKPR
Coagulation factor XI (Homo sapiens), sequence (P03951 388-625 limits assumed): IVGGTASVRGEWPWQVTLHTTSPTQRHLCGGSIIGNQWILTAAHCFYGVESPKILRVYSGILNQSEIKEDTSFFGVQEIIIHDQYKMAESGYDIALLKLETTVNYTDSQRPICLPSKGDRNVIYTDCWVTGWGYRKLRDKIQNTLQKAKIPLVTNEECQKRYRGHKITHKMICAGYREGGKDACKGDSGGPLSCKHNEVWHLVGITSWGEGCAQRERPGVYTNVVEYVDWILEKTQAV

This assay concerns the target Coagulation factor XI (Homo sapiens) (UniProt P03951). Description: human FXIa protease inhibitors, primary screen, biochemical, 1536-well (AID 798).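 Also: fluorescence of freed AMC excited at 355 nm; 0% = enzyme without compound and 100% = no enzyme blank.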 The conditions noted are these: purified FXIa, Boc-Glu-Ala-Arg-AMC fluorogenic substrate; at 5 µM; stronger effect = higher value.
As to `O=C(COc1ccc(Cl)cc1[N+](=O)[O-])N1CCCCC1`, the inhibition was -5.02% (inactive). For `NS(=O)(=O)c1ccc(CCNC(=O)NC2CCCCC2)cc1`, the inhibition was 3.22% (inactive).

Regarding `CN(c1ccccn1)c1ncnc2[nH]ncc12`, the inhibition was -2.65% (inactive). The result for `O=C(O)c1ccccc1OCc1ccccc1Cl` reads 1.64% (inactive); that for `COc1ccc(/C=C/C(=O)c2ccc(OC)cc2O)cc1`, 2.98% (inactive); that for `Cc1c(NC(=O)C(=O)N/N=C/c2cccs2)c(=O)n(-c2ccccc2)n1C`, -2.28% (inactive). Consider `CC(C)OP(=O)(OC(C)C)C(Nc1ccccc1)c1cccc([N+](=O)[O-])c1` (stereo unspecified), for which the inhibition is 2.9% (inactive).

Turning to `O=C(Nc1ccc(F)c([N+](=O)[O-])c1)C1CC(=O)N(Cc2ccccc2)C1` (stereo unspecified), the inhibition was -2.12% (inactive). The result for `Cc1cccc(Cn2cnc3c(N)c(C)c(C)cc32)c1` reads -1.66% (inactive). The result for `O=C(NCc1ccc(F)cc1)C1CCC(CNc2c(N3CCOCC3)c(=O)c2=O)CC1` (stereo unspecified) reads 1.9% (inactive). As to `O=C(CCl)Nc1ccc(Sc2ccc(NC(=O)CCl)cc2)cc1`, the inhibition was -1.76% (inactive). The result for `CCOC(=O)N1CCN(Cc2nc3ccc([N+](=O)[O-])cc3c(=O)n2-c2cccc(OC)c2)CC1` reads -1.56% (inactive).

Consider `Cc1c(Br)ccc(NC(=O)COc2ccccc2C(N)=O)c1C`, for which the inhibition is 3.29% (inactive). Turning to `COC(=O)c1sccc1-n1cccc1C(=O)C(=O)N1CCCCC1`, the inhibition was 0.21% (inactive). The result for `CN(C)/N=C/c1cc(Cl)cc([N+](=O)[O-])c1O` reads 2.99% (inactive); that for `COc1nc(NC2CCCCC2)nc(N2CCCCCC2)n1`, 5.12% (inactive). As for `Cc1cccc2c1N(CCOc1ccccc1)C(=O)C2=O`, the inhibition was 1.94% (inactive). For `CC(C)C(O)C1CCN(Cc2nc(Cc3ccccc3Cl)no2)CC1` (stereo unspecified), the inhibition was -1.58% (inactive). For `CN(CC(=O)Nc1ccc(F)cc1)CC(=O)Nc1ccc(Cl)c(S(=O)(=O)N2CCOCC2)c1`, the inhibition was 0.07% (inactive). As for `C/C(Cc1ccccc1)=N\NC(=O)CNC(=O)c1ccc2c(c1)OCCO2`, the inhibition was -2.1% (inactive). The result for `Cc1ccc(S(=O)(=O)N2CCN(CC(=O)N/N=C/c3cc([N+](=O)[O-])ccc3Cl)CC2)cc1` reads 3.33% (inactive); that for `COc1cc(/C=C2/C(=O)ON=C2C)ccc1OCc1cccc(F)c1`, -3.35% (inactive). Take `CCC(C)(C)NC(=O)CN(Cc1cccs1)C(=O)CNS(=O)(=O)c1ccc(F)cc1`: the inhibition was -7.45% (inactive). For `S=c1nc2ccccc2c2nc(-c3cccnc3)[nH]n12`, the inhibition is -1.46% (inactive). The result for `COc1ccc(C(=O)N/N=c2\oc3ccccc3cc2C(N)=O)cc1` reads 8.97% (inactive).

As for `O=C1N/C(=C/c2cccn2-c2ccccc2)C(=O)N1c1cccc(Cl)c1`, the inhibition is -9.57% (inactive). The result for `Cc1ccc(NCc2n[nH]c(=S)n2-c2ccccc2)cc1Cl` reads 0.9% (inactive); that for `O=C(C1CCN(C2CCN(Cc3cccc4c3OCO4)CC2)CC1)N1CCOCC1`, -4.01% (inactive); that for `CC(C)C(NC(=O)C1CCC(C(C)(C)C)CC1)C(=O)NCCCN1CCCCC1` (stereo unspecified), -3.84% (inactive). The result for `Cc1nc2cc(NC(=O)Nc3cccc(F)c3)ccc2n1C` reads 43.8% (active); that for `Cc1c(C(=O)NC(=S)NCc2cccnc2)oc2ccccc12`, -1.74% (inactive); that for `Cc1nc(N)sc1N=Nc1c(C)n(C)n(-c2ccccc2)c1=O`, 1.75% (inactive). The result for `Cc1cc(-c2csc(N)n2)c(C)n1-c1ccccc1` reads 2.06% (inactive); that for `CC1=NN(/C(=N\c2nnc(C)s2)Nc2ccccc2)[C@H](c2ccc(C)cc2)S1`, 0.56% (inactive). On to `COC(=O)CCCC1=CC2=CC(=O)C(C)(OC(=O)c3cccs3)C(=O)C2=CN1CC1CC1` (stereo unspecified), for which the inhibition is 0.2% (inactive). The result for `COc1ccccc1OCC(=O)OCn1c(SC)nnc(C)c1=O` reads 5.82% (inactive); that for `O=C(Cc1ccccc1)Nc1c(C(=O)N2CCCCCC2)cnn1-c1ccccc1`, -2.02% (inactive); that for `CCC(C)c1ccc(NC(=S)NCc2ccccn2)cc1` (stereo unspecified), -2.96% (inactive). The result for `Cc1ccccc1CN1C[C@@H]2C[C@@H](c3ccc4nsnc4c3)N3CCC[C@@]23C1=O` reads 2.82% (inactive).

Regarding `O=S(=O)(NC(=S)Nc1ccccc1)c1ccc(F)cc1`, the inhibition was 4.03% (inactive). As for `O=C(NCc1cccs1)c1cc(-c2ccccn2)nc2ccc(Br)cc12`, the inhibition was -1.15% (inactive).

Consider `CCOC(=O)C1=C(C)N=C2c3ccccc3C(=O)C2C1c1ccc(Br)cc1` (stereo unspecified), for which the inhibition is 5.54% (inactive).

In the case of `O=C1c2ccccc2C(=O)N1CCC(O)C[N+](=O)[O-]` (stereo unspecified), the inhibition is 1.96% (inactive). The result for `O=C(COC(=O)C12CC3CC(CC(O)(C3)C1)C2)NC12CC3CC(CC(C3)C1)C2` reads -0.93% (inactive); that for `CN1CCN(C(=O)CCc2ncc(C(F)(F)F)cc2Cl)CC1`, 7.14% (inactive); that for `CC(C)(C)NC(=O)C(=O)NN=C1CCCCCCC1`, -1.87% (inactive).

On to `Cc1ccc(C(=O)Cn2cc([N+](=O)[O-])nc2C)cc1`, for which the inhibition was 2.54% (inactive). On to `FC(F)(F)c1cccc(-c2nc(COc3ccc(Cl)cc3Cl)no2)c1`, for which the inhibition is 2.41% (inactive). For the compound `Cc1cccc(N2CCN(Cc3nc(C4CC4)no3)CC2)n1`, the inhibition is -4.4% (inactive). Regarding `CCN=c1sc(C(=O)Nc2ccccc2)c(C)n1CC`, the inhibition was -2.02% (inactive). For the compound `NC(=O)COC(=O)c1cc(S(=O)(=O)N2CCN(c3ccccc3)CC2)ccc1Cl`, the inhibition was -1.04% (inactive). The result for `CC12CN3CCN(CC(C3)/C1=N\NC(=O)c1ccccc1N)C2` reads -0.67% (inactive); that for `C[C@H](NC(=O)c1nc[nH]c1C(=O)N[C@@H](C)C(=O)OC(C)(C)C)C(=O)OC(C)(C)C`, 1.92% (inactive); that for `COC(=O)c1sccc1NN1C(=O)c2ccccc2C1=O`, 0.85% (inactive).

With `Cc1cnc(NC(=O)c2ccccn2)s1`, the inhibition was -1.62% (inactive). Turning to `N#C/C(=C/c1cccc([N+](=O)[O-])c1)c1nnc2n1CCCCC2`, the inhibition was 0.95% (inactive). For `Cc1cccc2c1-c1sc(C(=O)NCCCN3CCc4ccccc4C3)cc1CO2`, the inhibition was -4.99% (inactive). Take `C/C=C(/C)C(=O)O[C@@H]1c2cc3c(c4c2[C@@]2(CO4)C(=O)C(OC)=C(OC)C=C2C[C@@H](C)[C@H]1C)OCO3`: the inhibition was 0.96% (inactive). The result for `Cc1ccc(NN=C2C(=O)OC(C)(C)OC2=O)c(C)c1` reads -3.38% (inactive). For `COc1ccc(CNC(=O)COC(=O)/C=C/c2ccc(S(=O)(=O)N3CCOCC3)cc2)cc1`, the inhibition is -3.11% (inactive). The result for `COc1ccccc1-c1nnc(NC(=O)c2ccc3ncsc3c2)o1` reads 10.2% (inactive); that for `Cc1ccc(Sc2ccncc2S(N)(=O)=O)cc1`, 5.95% (inactive). As for `C[N+]1(CC(O)COc2ccccc2)CCN(C(=O)c2ccc([N+](=O)[O-])cc2)CC1` (stereo unspecified), the inhibition was 0.51% (inactive).

Consider `COc1cc(-c2nnn(CC(=O)NCc3ccccc3)n2)cc(OC)c1OC`, for which the inhibition is 3% (inactive). `CC(=O)NCC(=O)N1CCCC(C(=O)c2ccc3c4c(cccc24)CC3)C1` (stereo unspecified): the inhibition was -4.06% (inactive). The result for `COC(=O)c1ccc(/C=N\n2c(C)nnc2C)cc1` reads -10.4% (inactive); that for `COc1ccccc1-n1c(C)nc2cc(C(=O)NCc3ccc4c(c3)OCO4)ccc21`, 1.71% (inactive); that for `CCOc1ccc(/C=C2\SC(=S)N(NC(=O)c3ccncc3)C2=O)cc1OC`, 6.9% (inactive).

Consider `CCc1cccc(CC)c1NC(=S)Nc1ccc2cn[nH]c2c1`, for which the inhibition was 0.17% (inactive).

With `CCOc1ccc(Oc2nc(C)cc(OC)n2)nn1`, the inhibition is 4.79% (inactive).

On to `CC(C(=O)NCC1CCCCC1)N(C)Cc1cccc(Cl)c1` (stereo unspecified), for which the inhibition is 0.53% (inactive).

In the case of `O=c1[nH]c(CN2CCOCC2)nc2scc(-c3ccccc3)c12`, the inhibition was -11.5% (inactive). The result for `O=C(Nc1cccc(CCc2ccccn2)c1)c1ccc(Cl)cc1` reads 14.3% (inactive).

On to `C#CCNc1ccc(C(=O)OCC)cc1`, for which the inhibition is 0.47% (inactive). With `COCCNC(=S)N1CCC(NC(=O)C23CC4CC(CC(C4)C2)C3)CC1`, the inhibition is -6.69% (inactive). With `Cc1cc(C(=O)CSc2nc(N)cc(=O)[nH]2)c(C)n1Cc1ccco1`, the inhibition was -4.8% (inactive).

Turning to `CCOC(=O)COc1cc(OCC(=O)OCC)c2c(=O)cc(-c3ccccc3)oc2c1`, the inhibition is -3.59% (inactive).

Take `COc1c(C)cc(C(=O)C2CCCN(S(=O)(=O)c3c(C)noc3C)C2)cc1C` (stereo unspecified): the inhibition was 102% (active).

For `Cc1cccc(NC(=O)c2ccc3ccccc3n2)n1`, the inhibition was 0.23% (inactive). The result for `Nc1c(C(=O)O)cnn1-c1ccccc1` reads 15.5% (inactive). The result for `Cc1cccc(N(C(=O)Cc2cccs2)C(C(=O)NCc2ccco2)c2ccncc2)c1` (stereo unspecified) reads -1.59% (inactive). Take `CCc1ccc(Oc2coc3cc(OC(=O)c4cc5ccccc5oc4=O)ccc3c2=O)cc1`: the inhibition is -3.61% (inactive). The result for `Cc1nc2cc(NC(=O)NC3CC3)ccc2n1C` reads -5.28% (inactive).

On to `COc1ccc(SC[C@H](Cc2ccccc2)N2CCN(CCc3ccccc3)CCC2=O)cc1`, for which the inhibition was 0.67% (inactive). The result for `C/C(Cc1ccccc1)=N\NC(=O)CNC(=O)c1ccccc1Cl` reads 56.6% (active); that for `CN1CCCN(C(=O)C2CCCCC2)CC1`, -3.43% (inactive). The result for `CN(C)CC(C)(C)CNC(=O)c1cc(Br)cc(Br)c1O` reads -3.11% (inactive); that for `CC(=O)NC1(c2ccc(F)cc2)CCN(C(=O)c2c(F)cccc2F)CC1`, -6.45% (inactive); that for `CCOc1ccc(Br)cc1S(=O)(=O)N1CCC(C(=O)O)CC1`, -8.82% (inactive). As for `CC(NC(=S)NNS(=O)(=O)c1ccc(C(C)(C)C)cc1)c1ccccc1` (stereo unspecified), the inhibition is -2.57% (inactive). The result for `Cc1ccc(Cl)c(OCC(=O)NN2CCN(C)CC2)c1` reads -0.31% (inactive).
